# Results from PubChem BioAssay.
# The source made the active and inactive calls. Unless noted, no rule for the calls is given here.
# Legend:
# [1] = system: Wnt5a (protein binding on small-molecule microarray); test: small molecules binding Wnt5a protein – biophysical, small-molecule microarray, 635/667 nm fluorescence, primary screen (AID 1142); settings: 635 nm fluorescence, higher = more signal;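 also: fluorescence read at 667 nm with signal to noise per printed feature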
# [2] = ATP-based viability of Huh7 replicon cells – cell-based, CellTiter-Glo luminescence, basal, 48 h, cytotoxicity control for HCV replication inhibitor project, primary screen (AID 1143); settings: higher = more signal, called active from +8 up or from −8 down;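 also: Huh7 hepatoma cells carrying a hepatitis C replication reporter with no stimulus; test concentration not given here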
# [3] = Pseudomonas biofilm growth suppression – PAO1 strain, BacTiter-Glo luminescence, LB-PBS, primary screen (AID 1144); settings: P. aeruginosa PAO1 biofilm, 12 h, higher = more signal
# [4] = basal CRE-LacZ reporter activity in PC12 – cell-based, unstimulated, primary screen (AID 1145); settings: no forskolin, luminescence, 4.5 h, higher = more signal, called active from +8 up or from −8 down
# [5] = forskolin-driven CRE-LacZ activity in PC12 – cell-based, CRE-LacZ reporter, forskolin-stimulated, primary screen (AID 1146); settings: luminescence, 4.5 h, higher = more signal, called active from +8 up or from −8 down;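 also: PC12 cells with 6xCRE LacZ reporter stimulated by forskolin 10 µM; beta-galactosidase reporter signal reflecting CREB driven transcription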
# [6] = molecular target: Streptavidin (Streptomyces avidinii) (UniProt P22629); test: compounds binding control protein streptavidin – biophysical, small-molecule microarray, 635/667 nm fluorescence, artefact control for SMM compound annotation, primary screen (AID 1147); settings: higher = more signal;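 also: signal reflects streptavidin binding to arrayed compounds as a control protein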
# Sequence of Streptavidin (Streptomyces avidinii) (P22629 whole entry, looked up): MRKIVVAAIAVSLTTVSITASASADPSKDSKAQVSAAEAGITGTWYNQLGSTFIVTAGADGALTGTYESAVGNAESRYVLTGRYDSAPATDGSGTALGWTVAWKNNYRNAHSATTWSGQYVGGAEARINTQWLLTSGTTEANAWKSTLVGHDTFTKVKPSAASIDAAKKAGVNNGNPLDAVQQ
# [7] = probe aInhba binding on compound microarray – biochemical, small-molecule microarray, 635/667 nm fluorescence, primary screen (AID 1148); settings: higher = more signal;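 also: score merges 667nm spot fluorescence with signal-to-noise for antibody binding to printed compounds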
# Torsin-1A (Homo sapiens) [8] = molecular target: Torsin-1A (Homo sapiens) (UniProt O14656); test: TOR1A wild-type binding on microarray – cell lysate, small-molecule microarray, lysate, 635/667 nm, primary screen (AID 1149); settings: COS7 hTOR1A-WT lysate, 635 nm fluorescence, higher = more signal
# Sequence of Torsin-1A (Homo sapiens) (O14656 whole entry, looked up): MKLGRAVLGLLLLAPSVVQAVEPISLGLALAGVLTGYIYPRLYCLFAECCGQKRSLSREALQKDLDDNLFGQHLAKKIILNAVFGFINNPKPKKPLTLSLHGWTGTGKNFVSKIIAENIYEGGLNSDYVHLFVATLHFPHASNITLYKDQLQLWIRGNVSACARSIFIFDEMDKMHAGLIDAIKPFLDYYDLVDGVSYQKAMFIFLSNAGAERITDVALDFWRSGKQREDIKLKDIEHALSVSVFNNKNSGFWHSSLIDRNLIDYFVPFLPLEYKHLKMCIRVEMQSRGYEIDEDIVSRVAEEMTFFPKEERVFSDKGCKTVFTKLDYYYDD
# Torsin-1A (Homo sapiens) [9] = molecular target: Torsin-1A (Homo sapiens) (UniProt O14656); test: torsin A mutant lysate binding on microarrays – cell lysate, small-molecule microarray, COS7 lysate, 635/667 nm fluorescence, primary screen (AID 1150); settings: COS7 hTOR1A mutant lysate, 635 nm fluorescence, higher = more signal;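 also: score pools 667 nm emission and signal to noise measuring lysate protein binding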
# [10] = system: Sonic hedgehog protein (Shh); test: Sonic hedgehog microarray binding compounds – biochemical, small-molecule microarray, 635/667 nm fluorescence, primary screen (AID 1151); settings: 635 nm fluorescence, higher = more signal;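 also: Shh protein binding to compounds spotted on small-molecule microarray slides; score combines spot fluorescence intensity with signal-to-noise across triplicate slides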
# [11] = optical density shifts of acrAB sulA E. coli – strain DRC41, OD650, 48 h, E. coli filamentation inducer project, primary screen (AID 1152); settings: higher = more signal, called active from +8 up or from −8 down;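 also: E. coli MC1000 strain DRC41 lacking acrAB efflux pump and sulA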
# [12] = probe aLefty1 binding on compound microarray – biochemical, small-molecule microarray, 635/667 nm fluorescence, primary screen (AID 1153); settings: higher = more signal;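 also: score merges spot fluorescence with signal-to-noise ratio from the scanned slide images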
# [13] = plasmodial surface anion channel blockers, osmotic lysis – cell-based, P. falciparum Indochina, OD700, 1 h, primary screen (AID 1154); settings: P. falciparum Indochina infected RBC osmotic lysis, higher = more signal, called active from +8 up or from −8 down
# [14] = plasmodial surface anion channel blockers, osmotic lysis – cell-based, P. falciparum Indochina, OD700, 2 h, primary screen (AID 1155);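 also: lysis reports solute entry through the parasite surface anion channel PSAC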; settings: P. falciparum Indochina infected erythrocytes, higher = more signal, called active from +8 up or from −8 down
# [15] = changes in parasitized red cell lysis, either direction – P. falciparum Indochina, OD700, 3 h, PSAC antagonist project, primary screen (AID 1156); settings: P. falciparum-infected erythrocytes, osmotic lysis, higher = more signal, called active from +8 up or from −8 down
# [16] = plasmodial surface anion channel blockers, osmotic lysis – cell-based, P. falciparum Indochina, OD700, 18 h, primary screen (AID 1157); settings: P. falciparum Indochina infected erythrocytes, osmotic lysis OD700, 18 h; higher = more signal, called active from +8 up or from −8 down
# [17] = S6 kinase pathway phospho-S6 level changes – cell-based, A549, cytoblot, luminescence, serum-stimulated, primary screen (AID 1158); settings: 5 h, higher = more signal;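 also: serum-stimulated A549 lung adenocarcinoma cells; signal is phosphorylated S6 detected by cytoblot immunostaining with HRP secondary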
# [18] = molecular target: NADPH oxidase 2 (Homo sapiens) (UniProt P04839); test: compounds shifting NOX2 Amplex Red fluorescence – cell-based, HEK293-NOX2, PMA-stimulated, NOX inhibitor project, primary screen (AID 1159); settings: 45 min, higher = more signal, called active from +8 up or from −8 down; also: test concentration not given here
# Sequence of NADPH oxidase 2 (Homo sapiens) (P04839 whole entry, looked up): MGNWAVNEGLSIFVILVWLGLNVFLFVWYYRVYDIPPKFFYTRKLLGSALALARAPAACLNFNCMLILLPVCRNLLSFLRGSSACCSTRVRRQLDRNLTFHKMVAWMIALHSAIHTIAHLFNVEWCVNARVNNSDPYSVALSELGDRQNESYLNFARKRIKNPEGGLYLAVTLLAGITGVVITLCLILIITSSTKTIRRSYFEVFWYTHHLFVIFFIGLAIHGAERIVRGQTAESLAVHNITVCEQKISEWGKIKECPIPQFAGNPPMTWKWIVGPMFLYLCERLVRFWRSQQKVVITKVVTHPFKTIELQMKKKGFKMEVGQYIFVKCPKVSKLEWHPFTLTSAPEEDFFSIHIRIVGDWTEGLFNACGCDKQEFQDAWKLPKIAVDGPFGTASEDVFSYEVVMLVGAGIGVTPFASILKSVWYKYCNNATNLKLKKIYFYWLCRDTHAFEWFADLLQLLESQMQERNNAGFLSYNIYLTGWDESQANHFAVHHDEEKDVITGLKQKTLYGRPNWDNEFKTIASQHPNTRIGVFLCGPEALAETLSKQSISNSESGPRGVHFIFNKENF
# [19] = molecular target: NADPH oxidase 4 (Homo sapiens) (UniProt Q9NPH5); test: compounds shifting NOX4 Amplex Red fluorescence – cell-based, HEK293-NOX4, tetracycline-induced, NOX inhibitor project, primary screen (AID 1160); settings: HEK293-NOX4, Amplex Red H2O2 fluorescence, 45 min; higher = more signal, called active from +8 up or from −8 down
# Sequence of NADPH oxidase 4 (Homo sapiens) (Q9NPH5 whole entry, looked up): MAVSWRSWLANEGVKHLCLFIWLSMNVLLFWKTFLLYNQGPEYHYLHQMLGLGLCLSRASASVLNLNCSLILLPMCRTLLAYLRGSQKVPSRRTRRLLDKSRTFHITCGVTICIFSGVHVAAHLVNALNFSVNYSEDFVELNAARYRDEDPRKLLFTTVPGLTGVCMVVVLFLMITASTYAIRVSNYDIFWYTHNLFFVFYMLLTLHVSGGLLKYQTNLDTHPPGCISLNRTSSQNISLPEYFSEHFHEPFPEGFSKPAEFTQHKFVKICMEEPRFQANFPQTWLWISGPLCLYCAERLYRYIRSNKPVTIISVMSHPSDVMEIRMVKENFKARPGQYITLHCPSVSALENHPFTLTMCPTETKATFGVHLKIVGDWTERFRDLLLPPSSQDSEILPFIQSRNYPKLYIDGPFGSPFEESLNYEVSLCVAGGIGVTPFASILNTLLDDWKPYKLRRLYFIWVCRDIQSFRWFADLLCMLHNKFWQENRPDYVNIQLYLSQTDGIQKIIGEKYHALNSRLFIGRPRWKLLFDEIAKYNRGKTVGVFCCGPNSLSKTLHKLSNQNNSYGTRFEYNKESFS
# [20] = molecular target: NADPH oxidase 5 (Homo sapiens) (UniProt Q96PH1); test: compounds shifting NOX5 Amplex Red fluorescence – cell-based, HEK293-NOX5, NOX inhibitor project, primary screen (AID 1161); settings: HEK293-NOX5, ionomycin, 45 min, higher = more signal
# Sequence of NADPH oxidase 5 (Homo sapiens) (Q96PH1 whole entry, looked up): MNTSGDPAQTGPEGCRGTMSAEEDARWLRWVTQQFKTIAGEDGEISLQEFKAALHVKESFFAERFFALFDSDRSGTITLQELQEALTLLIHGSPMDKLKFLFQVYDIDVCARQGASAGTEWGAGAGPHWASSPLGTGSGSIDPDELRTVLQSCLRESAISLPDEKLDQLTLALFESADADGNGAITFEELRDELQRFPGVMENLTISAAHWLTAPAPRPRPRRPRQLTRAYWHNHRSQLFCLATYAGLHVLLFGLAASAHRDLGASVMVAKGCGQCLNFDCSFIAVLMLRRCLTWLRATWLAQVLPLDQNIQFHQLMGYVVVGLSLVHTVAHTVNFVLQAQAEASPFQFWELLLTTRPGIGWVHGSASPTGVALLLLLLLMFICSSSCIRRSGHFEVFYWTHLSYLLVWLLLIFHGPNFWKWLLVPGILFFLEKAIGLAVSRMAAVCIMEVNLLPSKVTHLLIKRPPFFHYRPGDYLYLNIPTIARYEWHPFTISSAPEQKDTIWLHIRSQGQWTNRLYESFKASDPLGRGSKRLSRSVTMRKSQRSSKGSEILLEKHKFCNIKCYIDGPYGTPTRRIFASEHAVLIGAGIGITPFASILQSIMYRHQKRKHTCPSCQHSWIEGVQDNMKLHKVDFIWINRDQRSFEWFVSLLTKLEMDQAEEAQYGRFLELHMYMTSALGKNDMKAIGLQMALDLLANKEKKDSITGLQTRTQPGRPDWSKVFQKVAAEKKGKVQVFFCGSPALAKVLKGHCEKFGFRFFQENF
SMILES,composite z-score [1],z-score [2],z-score [3],z-score [4],z-score [5],composite z-score [6],composite z-score [7],composite z-score (Torsin-1A (Homo sapiens) [8]),composite z-score (Torsin-1A (Homo sapiens) [9]),composite z-score [10],z-score [11],composite z-score [12],z-score [13],z-score [14],z-score [15],z-score [16],z-score [17],z-score [18],z-score [19],z-score [20]
COCCOC(=O)N1C(=O)[C@@]2(c3cc(C#CC4(O)CCCCCC4)ccc31)[C@H](C(N)=O)[C@H]1C(=O)O[C@H](c3ccccc3)[C@H](c3ccccc3)N1[C@@H]2c1ccccc1OCCO,0.507,-6.12 (inactive),0.533 (inactive),0.0921 (inactive),0.0643 (inactive),0.143,-0.522,0.329,0.445,1.34,0.127 (inactive),-1.03,4.94 (inactive),2.11 (inactive),3.54 (inactive),1.62 (inactive),0.563,2.63 (inactive),0.164 (inactive),0.38
CCOC(=O)[C@@H]1[C@@H]2C(=O)N(CC)C(=O)[C@@H]2C[C@@H]1Sc1ccccc1,0.202,0.371 (inactive),-0.868 (inactive),0.136 (inactive),1.04 (inactive),0.603,0.0357,0.592,0.975,0.209,-0.785 (inactive),-0.247,1.44 (inactive),1.16 (inactive),-0.245 (inactive),0.905 (inactive),-0.502,-2.32 (inactive),-4.05 (inactive),-0.796
CC(=O)N1Cc2ccccc2C[C@]2(N=C(c3ccc(OCCCO)cc3)O[C@@H]2c2ccccc2)C1=O,0.865,-3.38 (inactive),-0.497 (inactive),1.13 (inactive),2.08 (inactive),0.253,0.12,0.611,0.297,1.18,1.23 (inactive),-0.0536,26 (active),16.1 (active),1.17 (inactive),3.32 (inactive),0.463,-1.31 (inactive),0.13 (inactive),-1.9
COc1cc2c(cc1OC)CN(C(=O)[C@H]1[C@@H]3C(=O)O[C@@H](c4ccccc4)[C@@H](c4ccccc4)N3[C@@H](c3ccc(OCCO)cc3)[C@]13C(=O)Nc1ccc(C#CCCO)cc13)CC2,0.455,0.0229 (inactive),-0.0983 (inactive),-0.61 (inactive),-0.48 (inactive),1.31,0.659,0.272,0.764,1.62,0.0836 (inactive),0.433,2.66 (inactive),1.8 (inactive),0.796 (inactive),0.802 (inactive),0.142,1.46 (inactive),0.798 (inactive),1.66
COc1ccc([Si](C)(C)[C@H]2[C@H](CCn3cc([C@H](O)c4ccccc4)nn3)O[C@@]3(C(=O)N(Cc4cccc(N5C(=O)c6cccc7cccc5c67)c4)c4ccccc43)[C@@H]2C)cc1,-0.302,-3.31 (inactive),0.789 (inactive),-0.142 (inactive),1.01 (inactive),-0.713,-0.176,-0.601,-0.437,-0.0819,-0.749 (inactive),-0.0141,1.23 (inactive),-0.38 (inactive),-0.58 (inactive),0.376 (inactive),-0.0203,0.918 (inactive),1.57 (inactive),1.56
C=CCN1C(=O)[C@@]2(O[C@@H](CCn3cc([C@H](O)c4ccccc4)nn3)[C@H]([Si](C)(C)c3ccc(OC)cc3)[C@H]2C)c2ccccc21,0.351,-3.85 (inactive),0.0526 (inactive),3.9 (inactive),-0.448 (inactive),-0.0664,0.134,-0.0628,-0.168,1.7,0.508 (inactive),0.276,7.57 (inactive),1.93 (inactive),1.04 (inactive),0.916 (inactive),0.32,0.997 (inactive),0.99 (inactive),-1.6
COC(=O)[C@@]1(Cc2ccccc2)[C@H]2c3cc(C(=O)N4CCCC4)n(C[C@H](O)CO)c3C[C@H]2CN1C(=O)c1ccccc1,-0.303,0.0728 (inactive),-0.367 (inactive),0.39 (inactive),0.881 (inactive),1.29,0.163,0.677,1.4,0.139,-1.22 (inactive),-0.165,0.975 (inactive),0.192 (inactive),0.218 (inactive),0.592 (inactive),-0.26,0.223 (inactive),-0.303 (inactive),-1.45
CC(C)C[C@@H]1NC(=O)[C@H]2C[C@@H](C(=O)NCCCCCC[N+](C)(C)C)[C@@H](c3cccc(OCCO)c3)N2C1=O,-0.0449,-0.192 (inactive),-0.616 (inactive),-0.256 (inactive),-0.139 (inactive),-0.368,0.0855,0.126,0.62,1.75,0.898 (inactive),-0.64,6.18 (inactive),0.596 (inactive),0.853 (inactive),0.251 (inactive),-0.214,1.67 (inactive),0.95 (inactive),1.3
